From PubChem BioAssay come the findings set out here.

Usually inhibition stands for the drop in the measured response relative to a control, in per cent.

Active and inactive are the calls of the source.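 How the source made its calls, unless noted: active means NADPH fluorescence slope more negative than the mean of all samples by about 3 SD, 99.7% confidence; inactive means the rest.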

Assay [1] is described as follows: inhibitors of TNFa-induced NFkB p65 translocation, primary screen, imaging, HUVEC, MLSMR starter and 10KST1 sets (AID 438;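 active means inhibition above 20% together with a positive visual image hit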;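 further: compound added about 3h40 before a 20 min TNFalpha stimulation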;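 on inhibition: signal is the nuclear over cytoplasmic p65 intensity ratio per well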). As to conditions: HUVEC TNFa-induced p65 nuclear translocation; cell count: measured here: nuclei count (cytotoxicity indicator), at 2.08 µM; inhibition: at 2 µM, stronger effect = higher value, 0% TNFa-plus-vehicle, 100% no-TNFa wells.
Assay [2] can be described thus: inhibitors of mutant huntingtin aggregation, primary screen, imaging, exon1htt(103Q)mCFP cells, high-content imaging (AID 483;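 active means visual image review flags a hit and inhibition of aggregation exceeds 20%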;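 further: compound exposure lasted 3 days before fixation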;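 on nuclei count: percent of the per-plate median nuclei count of sample wells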). Particulars: exon1htt(103Q)mCFP cell line, aggregate imaging, at 2 µM; inhibition of aggregation: stronger effect = higher value; nuclei count: measured here: cell count, toxicity.
The nature of assay [3]: inhibitors of E-selectin induction by TNFa, primary screen, imaging, HUVEC, immunofluorescence, MLSMR starter and 10KST1 sets (AID 487;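 active means visually confirmed hit in the image check and inhibition above 20%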;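 on inhibition: signal is fraction of cell area covered by stained E-selectin grains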;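 on nuclei count: 100% = median nuclei count of all wells on the same plate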). As to conditions: HUVEC TNFalpha-induced E-selectin immunofluorescence imaging, at 2 µM; inhibition: stronger effect = higher value; nuclei count: measured here: cell number, toxicity.
The target of assay [4] is Voltage-gated potassium channel subunit beta-2 (Rattus norvegicus) (UniProt P62483). The experiment in a line: KvBeta enzyme negative modulators, primary screen, biochemical, NADPH fluorescence (AID 622;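 active means fluorescence slope higher than the sample average by over 3 SD, cut at about -0.22 in these data, passing the limit was not always enough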;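 further: slope of raw intensity against log time taken from 70 to 1610 s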). Particulars: recombinant KvBeta, 4-cyanobenzaldehyde reduction, at 10 µM, stronger effect = higher value.
Sequence of Voltage-gated potassium channel subunit beta-2 (Rattus norvegicus) (P62483 whole entry, looked up): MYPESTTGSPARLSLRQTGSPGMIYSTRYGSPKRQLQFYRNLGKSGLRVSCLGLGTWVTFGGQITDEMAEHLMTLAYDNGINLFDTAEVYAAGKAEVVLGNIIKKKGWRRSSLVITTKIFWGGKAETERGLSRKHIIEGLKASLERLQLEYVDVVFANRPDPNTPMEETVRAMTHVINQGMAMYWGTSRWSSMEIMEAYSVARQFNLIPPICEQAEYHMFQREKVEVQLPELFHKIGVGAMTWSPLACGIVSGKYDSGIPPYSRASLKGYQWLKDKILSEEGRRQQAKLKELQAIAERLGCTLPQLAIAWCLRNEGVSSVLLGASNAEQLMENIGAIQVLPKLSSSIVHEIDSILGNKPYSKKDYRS
The target is the same in assay [5]. Description: KvBeta positive modulators, primary screen, biochemical, NADPH fluorescence (AID 623).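 Further: fluorescence intensity change per second fitted from 20 to 320 s.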 Particulars: Recombinant KvBeta, NADPH fluorescence decrease slope, 10 min; at 10 µM; stronger effect = lower value.
Assay [6] addresses Alpha-2C adrenergic receptor (Homo sapiens) (UniProt P18825). The experiment in a line: modulators of alpha2C/GIRK thallium flux, primary screen, cell-based, HEK293 alpha2C/GIRK1/2 (AID 624;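 active means fluorescence slope after compound addition differing from the mean of all screened samples at 99.7% confidence, in either direction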;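 further: slope of fluorescence ratio to pre-addition baseline per second over 15 to 24 s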). Particulars: thallium flux BTC fluorescence, at 10 µM, actives lie on both sides.
Assay [7] can be described thus: inhibitors of Sendai virus-induced IRF3 signaling, primary screen, TLR/RLR signaling modifier project, cell-based, Sendai virus stimulus, luciferase, 10K MLSCN set (AID 602276;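 active means inhibition at or above 50% at 10 µM; inactive means inhibition below 50%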;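 further: firefly luciferase from ISG56 promoter only with Renilla not read in this screen; 0% = Sendai virus plus DMSO and 100% = medium plus DMSO without virus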). Particulars: HEK293 RL24 IRF3 luciferase reporter, at 10 µM, stronger effect = higher value. (In general: A reporter such as luciferase makes a cellular process visible.)
The nature of assay [8]: inhibitors of poly I:C-induced TLR3 signaling, primary screen, cell-based, poly I:C stimulus, luciferase, 10K MLSCN set (AID 602277;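 active means inhibition of the reporter signal at or above 50%; inactive means inhibition below 50%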). Particulars: HEK293-TLR3 RL24 IRF3 luciferase reporter, at 10 µM, stronger effect = higher value.

Sequence of Alpha-2C adrenergic receptor (Homo sapiens) (P18825 whole entry, looked up): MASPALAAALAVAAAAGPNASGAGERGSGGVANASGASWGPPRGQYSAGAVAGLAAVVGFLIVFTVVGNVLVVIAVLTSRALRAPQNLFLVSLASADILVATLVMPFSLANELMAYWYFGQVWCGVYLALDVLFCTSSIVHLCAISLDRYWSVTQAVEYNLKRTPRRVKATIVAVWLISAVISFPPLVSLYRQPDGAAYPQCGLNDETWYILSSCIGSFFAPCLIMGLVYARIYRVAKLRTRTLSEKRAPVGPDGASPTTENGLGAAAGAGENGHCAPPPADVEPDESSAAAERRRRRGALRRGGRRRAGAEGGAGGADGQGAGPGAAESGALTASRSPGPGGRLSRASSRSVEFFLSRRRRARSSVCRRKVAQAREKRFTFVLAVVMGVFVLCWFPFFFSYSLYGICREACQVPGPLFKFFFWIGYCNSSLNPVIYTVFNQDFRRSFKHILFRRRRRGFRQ

As to `O=C(Nc1ccccc1C(=O)N1CCOCC1)C1CCC(=O)N1C1CCCC1` (centres undefined), the cell count in assay [1] is 229. Also, the inhibition in assay [1] was 14.7% (inactive); in assay [3], -48.2% (inactive); in assay [7], 4.86% (inactive); in assay [8], 7.23% (inactive). The inhibition of aggregation in assay [2] is 8.7% (inactive). Also, the nuclei count in assay [2] was 79.1%; in assay [3], 110%. Besides, in assay [4], the fluorescence slope is -0.425 (inactive). In addition, in assay [5], the NADPH fluorescence slope is -4.5e-05 (inactive). The slope in assay [6] is 0.00481 (inactive).
For the molecule `COc1ccc2c(c1)C(C)=CC(C)(C)N2C(=O)C(C)N1C(=O)c2ccccc2C1=O` (centres undefined), the cell count in assay [1] was 637. The inhibition in assay [1] is 4.5% (inactive); in assay [3], 21.2% (inactive); in assay [7], 5.4% (inactive); in assay [8] it was 5.89% (inactive). The inhibition of aggregation in assay [2] was 7.1% (inactive). Moreover, the nuclei count in assay [2] amounted to 108%; in assay [3], 118%. Besides, the fluorescence slope in assay [4] is -0.612 (inactive). The NADPH fluorescence slope in assay [5] is -1.8e-05 (inactive). In assay [6], the slope was 0.00489 (inactive).
On to `Cc1cc(C)c(C#N)c(SCc2ccc(C#N)cc2)n1`, for which the cell count in assay [1] stood at 609. Also, the inhibition in assay [1] was -7.7% (inactive); in assay [3], 40.3% (inactive); in assay [7] it was 5.07% (inactive); in assay [8], -3.75% (inactive). The inhibition of aggregation in assay [2] is -4.1% (inactive). In addition, the nuclei count in assay [2] amounted to 52%; in assay [3], 104%. In addition, the fluorescence slope in assay [4] is -0.435 (inactive). Also, the NADPH fluorescence slope in assay [5] is -5.8e-05 (inactive). Besides, the slope in assay [6] is 0.00656 (inactive).
Regarding `Cc1noc(/C=C/N(C)C)c1S(=O)(=O)N1CCCC(C(=O)NCCC2=CCCCC2)C1` (centres undefined), the cell count in assay [1] stood at 518. Further, the inhibition is 0.9% (inactive) in assay [1], -25.3% (inactive) in assay [3], 1.59% (inactive) in assay [7] and -0.365% (inactive) in assay [8]. In assay [2], the inhibition of aggregation is -2.1% (inactive). In addition, the results for the nuclei count in assay [2] and in assay [3] were 105% and 115%, respectively. For the same molecule, the fluorescence slope in assay [4] was -0.548 (inactive). Also, in assay [5], the NADPH fluorescence slope was -1.2e-05 (inactive). The slope in assay [6] was 0.00579 (inactive).
On to `O=C(Cn1ccc2ccccc2c1=O)Nc1ccc2c(c1)OCO2`, for which the cell count in assay [1] was 231. The inhibition was -1.8% (inactive) in assay [1], 0% (inactive) in assay [3], 0.207% (inactive) in assay [7] and -4.72% (inactive) in assay [8]. Moreover, in assay [2], the inhibition of aggregation is 1% (inactive). Moreover, the values for the nuclei count in assay [2] and in assay [3] were 103% and 91.4%, respectively. In assay [4], the fluorescence slope was -0.602 (inactive). For the same molecule, in assay [5], the NADPH fluorescence slope is -4.5e-05 (inactive). Besides, the slope in assay [6] is 0.00747 (inactive).
For `O=C1c2ccccc2C(=O)N1C/C=C/CN1C(=O)c2ccccc2C1=O`, the cell count in assay [1] is 480. Moreover, the inhibition is 7.4% (inactive) in assay [1], -12.9% (inactive) in assay [3], 23.3% (inactive) in assay [7] and 18.7% (inactive) in assay [8]. In assay [2], the inhibition of aggregation was 0.3% (inactive). In addition, the nuclei count was 107% in assay [2] and 113% in assay [3]. Besides, the fluorescence slope in assay [4] was -0.331 (inactive). In assay [5], the NADPH fluorescence slope was -1.5e-05 (inactive). The slope in assay [6] was 0.007 (inactive).
Consider `Cc1cc(C(=O)N2CCN(c3ncccn3)CC2)cs1`, for which the cell count in assay [1] came out at 401. Moreover, the inhibition in assay [1] is -0.7% (inactive); in assay [3] it was 0.9% (inactive); in assay [7] it was 13.1% (inactive); in assay [8] it was -6.87% (inactive). Further, the inhibition of aggregation in assay [2] was 4.3% (inactive). The nuclei count in assay [2] was determined as 99%; in assay [3], 110%. Moreover, the fluorescence slope in assay [4] was -0.591 (inactive). In assay [5], the NADPH fluorescence slope is -2.2e-05 (inactive). For the same molecule, the slope in assay [6] is 0.00264 (inactive).
`O=C(Nc1cccc(Cl)c1)N1CCN(Cc2ccccc2)CC1`: the cell count in assay [1] is 652. For the same molecule, the inhibition is 1.3% (inactive) in assay [1], -40% (inactive) in assay [3], -35.1% (inactive) in assay [7] and -81.7% (inactive) in assay [8]. Further, in assay [2], the inhibition of aggregation is -6.8% (inactive). The nuclei count is 99.5% in assay [2] and 106% in assay [3]. The fluorescence slope in assay [4] was -0.529 (inactive). In addition, the NADPH fluorescence slope in assay [5] was -3.3e-05 (inactive). Also, the slope in assay [6] is 0.00631 (inactive).
In the case of `COc1ccc(C/C(N)=N/n2cnnc2)cc1Cl`, the cell count in assay [1] was 356. Further, the inhibition in assay [1] is -3.8% (inactive); in assay [3] it was -14.7% (inactive); in assay [7], 6.09% (inactive); in assay [8] it was 35.6% (inactive). In assay [2], the inhibition of aggregation is -13.5% (inactive). Also, the values for the nuclei count in assay [2] and in assay [3] were 99.1% and 107%, respectively. For the same molecule, the fluorescence slope in assay [4] was -0.447 (inactive). Further, the NADPH fluorescence slope in assay [5] is -3.3e-05 (inactive). For the same molecule, the slope in assay [6] is 0.00222 (inactive).
Consider `C=CCNC(=O)c1cc(-c2ccccc2O)on1`, for which, in assay [1], the cell count is 856. Also, the inhibition was -0.5% (inactive) in assay [1], -63.2% (inactive) in assay [3], -22.6% (inactive) in assay [7] and -96.4% (inactive) in assay [8]. Also, the inhibition of aggregation in assay [2] was -0.2% (inactive). Besides, the nuclei count is 109% in assay [2] and 113% in assay [3]. The fluorescence slope in assay [4] was -0.588 (inactive). Moreover, the NADPH fluorescence slope in assay [5] is -1.8e-05 (inactive). Moreover, the slope in assay [6] is 0.0069 (inactive).
Regarding `COc1ccc(S(=O)(=O)N2CCCC(C(=O)N3CCCCCC3)C2)cc1` (centres undefined), the cell count in assay [1] was determined as 404. The inhibition in assay [1] was -5.2% (inactive); in assay [3] it was -8.6% (inactive); in assay [7], 12% (inactive); in assay [8], 10.4% (inactive). For the same molecule, in assay [2], the inhibition of aggregation was -0.4% (inactive). Further, the nuclei count was 106% in assay [2] and 105% in assay [3]. In addition, the fluorescence slope in assay [4] is -0.403 (inactive). In addition, the NADPH fluorescence slope in assay [5] was -5e-05 (inactive). Also, in assay [6], the slope is 0.00316 (inactive).
On to `COCCCN(C(C)=O)c1nc(-c2ccccc2)cs1`, for which the cell count in assay [1] worked out at 472. The inhibition in assay [1] is -6.3% (inactive); in assay [3] it was 6% (inactive); in assay [7], -31.3% (inactive); in assay [8], -75% (inactive). The inhibition of aggregation in assay [2] is -6% (inactive). Besides, the nuclei count in assay [2] amounted to 90.9%; in assay [3], 114%. Moreover, in assay [4], the fluorescence slope is -0.533 (inactive). Also, the NADPH fluorescence slope in assay [5] was -3.7e-05 (inactive). In addition, the slope in assay [6] is 0.00569 (inactive).
With `Cc1ccc(CCNC(=O)C2CCN(S(=O)(=O)c3c(C)nn(C)c3C)CC2)cc1`, in assay [1], the cell count came out at 621. Besides, the inhibition in assay [1] is 6.1% (inactive); in assay [3], -8.4% (inactive); in assay [7], -5.1% (inactive); in assay [8] it was 6.19% (inactive). Moreover, the inhibition of aggregation in assay [2] was -21.9% (inactive). Further, the nuclei count was found to be 105% in assay [2] and 116% in assay [3]. Further, the fluorescence slope in assay [4] is -0.618 (inactive). In addition, in assay [5], the NADPH fluorescence slope is -5.1e-06 (inactive). Also, in assay [6], the slope was 0.00762 (inactive).
Take `Cc1cccc(C)c1OCc1nnc(SCC(=O)Nc2ccccc2F)o1`: the cell count in assay [1] came out at 592. Also, the inhibition in assay [1] is -12% (inactive); in assay [3], 4% (inactive); in assay [7], 16.4% (inactive); in assay [8], 25.4% (inactive). In assay [2], the inhibition of aggregation is 21.8% (inactive). Besides, the nuclei count in assay [2] amounted to 67.2%; in assay [3], 109%. For the same molecule, in assay [4], the fluorescence slope is -0.558 (inactive). Further, in assay [5], the NADPH fluorescence slope is -3e-05 (inactive). Besides, in assay [6], the slope was 0.00659 (inactive).
